Test results as given in PubChem BioAssay (NCATS).
Records with an inconclusive call do not appear. Where a call stands in place of a potency, no number is given. A number with no mark means an inactive call. Active and inactive are the calls of the source. The call rests on the fitted dose curve; in most records, active means well fitted inhibition curve with a large enough effect; inconclusive means small, poorly fitted or top-dose-only effect; inactive means no such curve, though single readings can be large or run the other way. Where a SMILES comes first, the peptide text is derived from it. [ ]: non-standard residue; d: D form. dPhe(4-Cl) = N[C@H](Cc1ccc(Cl)cc1)C(=O)O; d2Nal = N[C@H](Cc1ccc2ccccc2c1)C(=O)O; dCit = NC(=O)NCCC[C@@H](N)C(=O)O; d3Pal = N[C@H](Cc1cccnc1)C(=O)O

How the values were obtained:
[1] = system: Zika virus NS2B-NS3 protease (unlinked complex); assay: Primary screen GU Rhodamine qHTS for Zika virus inhibitors: Unlinked NS2B-NS3 protease assay (AID 1347159); further: nearly all actives have a fitted effect of over 60% in size; further: potency means the concentration at half of the fitted maximal effect
Outline: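 Percent inhibition derives from the 15-min fluorescence change (ex 480, em 540 nm), normalized to no-enzyme and no-inhibitor wells. Reactions contained 25 nM NS2B-NS3 complex and 1.5 microM substrate in 10 mM Tris-HCl pH 8.0.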

[2] = system: Zika virus NS2B-NS3 protease (linked construct); assay: Primary screen NINDS Rhodamine qHTS for Zika virus inhibitors (AID 1347160); further: nearly all actives have a fitted effect of over 55% in size
Outline: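 In 10 mM Tris-HCl pH 8.0 containing 0.01% Tween 20, linked NS2B-NS3 protease (25 nM final) is exposed to test compounds for 15 min. Cleavage of 1.5 microM Rhodamine110 substrate is tracked by fluorescence over 15 min.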

Compound | Potency [1] | Potency [2] | activity change, negative = inhibition [1] | activity change, negative = inhibition [2]
NC(=O)[C@H]1CCS[C@@H]2C[C@]3(CCCN3C(=O)Cc3ccc(NC(=O)COc4ccc(Cl)cc4Cl)cc3)C(=O)N12 | inactive | inactive |  | 
CC(O)(CC(=O)O)CC(=O)OCc1ccc(O[C@@H]2O[C@H](CO)[C@@H](O)[C@H](O)[C@H]2O)cc1 (stereo not given in full) | inactive | inactive |  | 
CC1=C(COC2OC(CO)C(O)C(O)C2O)C(C(CO)C(=O)O)CC1 (stereo not given) | inactive | inactive |  | 
C=C1C(O)CC2C(C(=O)O)=COC(O[C@@H]3O[C@H](COC(=O)/C=C/c4ccc(O)cc4)[C@@H](O)[C@H](O)[C@H]3O)C12 (stereo not given in full) | inactive | inactive |  | 
COC(=O)N(C)c1c(N)nc(-c2nn(Cc3ccccc3F)c3ncccc23)nc1N | inactive | inactive |  | 
FC(F)(F)c1cc(-c2ncn(/C=C\c3nnco3)n2)cc(C(F)(F)F)c1 | inactive | inactive |  | 
C[C@H]1[C@H](O)O[C@@H]2O[C@@]3(C)CC[C@H]4[C@H](C)CC[C@@H]1[C@@]24OO3 | inactive | inactive |  | 
C=C1C(O)C(O)C2(CC3C(C)=CCC4C(C)(CO)CCCC34C)OC2C1O (stereo not given) | inactive | inactive |  | 
CC1(C=O)CC[C@]2(C(=O)O[C@@H]3O[C@H](CO)[C@@H](O)[C@H](O)[C@H]3O)CC[C@]3(C)C(=CCC4[C@@]5(C)C[C@H](O)[C@H](O[C@@H]6OC[C@@H](O)[C@H](O)[C@H]6O)[C@@](C)(CO)C5CC[C@]43C)C2C1 (stereo not given in full) | inactive | inactive |  | 
CC(=O)O[C@@H]1C[C@@H](OC(C)=O)C(C)(C)/C=C/[C@H](C)[C@H](OC(C)=O)[C@@]2(O)C[C@H](C)[C@H](OC(=O)c3ccccc3)[C@@H]2/C=C/1C | inactive | inactive |  | 
O=C(O)COCCN1CCN([C@H](c2ccccc2)c2ccc(Cl)cc2)CC1 | inactive | inactive |  | 
CC(=O)N[C@H](Cc1ccc2ccccc2c1)C(=O)N[C@H](Cc1ccc(Cl)cc1)C(=O)N[C@H](Cc1cccnc1)C(=O)N[C@@H](CO)C(=O)N[C@@H](Cc1ccc(O)cc1)C(=O)N[C@H](CCCNC(N)=O)C(=O)N[C@@H](CC(C)C)C(=O)N[C@@H](CCCN=C(N)N)C(=O)N1CCC[C@H]1C(=O)N[C@H](C)C(N)=O (Ac-[d2Nal][dPhe(4-Cl)][d3Pal]SY[dCit]LRP[dA]-NH2) | inactive | inactive |  | 
O=C(Nc1c(-c2cccs2)nc2ccccn12)c1ccc(Cl)cc1 | inactive | inactive |  | 
CC(C)(F)C[C@@H](N[C@@H](c1ccc(-c2ccc(S(C)(=O)=O)cc2)cc1)C(F)(F)F)C(=O)NC1(C#N)CC1 | inactive | inactive |  | 
CC12CCC(OC3OC(CO)C(O)C(OC4OC(CO)C(O)C(O)C4O)C3O)CC1=CCC1C2CCC2(C)/C(=C3/COC(=O)C3)CCC12O (stereo not given) | inactive | inactive |  | 
NCCCNc1ccc(Nc2nccc(Nc3cc(C4CC4)[nH]n3)n2)cc1 | inactive | inactive |  | 
C=C1CCC[C@]2(C)CC[C@@H](C(=C)C(=O)O)[C@H](O)[C@@H]12 | inactive | inactive |  | 
CN1CCN(C2CCC(n3cc(-c4ccc(Oc5ccccc5)cc4)c4c(N)ncnc43)CC2)CC1 (stereo not given) | inactive | inactive |  | 
CC(C)c1cc(CNc2nc(Nc3cc(C4CC4)[nH]n3)cc(N3CCN(C)CC3)n2)on1 | inactive | inactive |  | 
C/C=C/c1cc(OC)c2c(c1)[C@@H](C)[C@@H](c1ccc(O)c(OC)c1)O2 | inactive | inactive |  | 
COC(=O)C1=C2Nc3ccccc3C23CCN2CCCC(C(C)O)(C1)C23 (stereo not given) | inactive | inactive |  | 
CC(C)[C@@](C)(O)[C@@H]1CN(c2nc(-c3[nH]nc4ncccc34)c(F)cc2Cl)CCN1 | inactive | inactive |  | 
CCN1CCN(Cc2ccc(NC(=O)c3ccc(C)c(NC(=O)c4cncc(-c5cccs5)c4)c3)cc2C(F)(F)F)CC1 | inactive | inactive |  | 
C[S+](CC[C@H](N)C(=O)[O-])C[C@H]1O[C@@H](n2cnc3c(N)ncnc32)[C@H](O)[C@@H]1O (stereo not given in full) | inactive | inactive |  | 
COc1cc(O)cc(C)c1C(=O)O[C@H]1[C@@H](OC(C)=O)[C@H](n2ccc(=O)[nH]c2=O)O[C@@H]1CO | inactive | inactive |  | 
Cc1ccc(S(=O)(=O)c2ccc([N+](=O)[O-])o2)cc1 | inactive | inactive |  | 
C/C(=C\CCC(C)CCO)C(=O)O[C@@H]1[C@@H](O)[C@H](OC2OC=C(C(=O)O)C3CCC(C)(O)C23)O[C@H](CO)[C@H]1O (stereo not given in full) | 35.5 µM (active) | inactive |  | 
C1CCC[C@H]2CCCN3CC[C@@H](CCCCCC[C@@H]4CCCN5CC[C@@H](CC1)O[C@@H]45)O[C@@H]23 |  |  | -7.05% [at 0.23 µM] | 20.2% [at 0.092 µM]

Compound | Potency [1] | Potency [2] | activity change, negative = inhibition [1] | activity change, negative = inhibition [2]
C[C@@H]1CN(Cc2ccccc2)C[C@H]1c1nc2c(cnn2C2CCOCC2)c(=O)[nH]1 | inactive | inactive |  | 
COc1cc(C(=O)O)ccc1OC1OC(CO)C(O)C(O)C1O (stereo not given) | inactive | inactive |  | 
COC1C(CO)OC(n2cnc3c(=O)[nH]cnc32)C1O (stereo not given) | inactive | inactive |  | 
CC(=O)NC[C@H]1CN(c2ccc(N3CCN(C(=O)CO)CC3)c(F)c2)C(=O)O1 | inactive | inactive |  | 
CC(=O)O[C@@H]1c2c(C)coc2C(=O)[C@@]23O[C@@H]2CC[C@H](C)[C@@]13C | inactive | inactive |  | 
C=C(C)C1CCC(C)C12CC(O)C1(C)OC1C2OC(=O)C(N)CCC(=O)O (stereo not given) | inactive | inactive |  | 
Cc1cccc(S(=O)(=O)N2CCC[C@@H]2CCN2CCC(C)CC2)c1 | inactive | inactive |  | 
C=CC1(C)CC(OC(=O)/C(C)=C\COC(C)=O)C(C(=C)C(=O)O)C(O)C1C(=C)CO (stereo not given) | inactive | inactive |  | 
O=C(CCc1ccccc1)N1CCC(O)(Cn2cnc3cc(Cl)ccc3c2=O)CC1 | inactive | inactive |  | 
CC1=C(C)C(=O)OC(C(C)C2CCC3C4C5OC5C5(O)CC(OC6OC(CO)C(OC7OC(C)C(O)C(O)C7O)C(O)C6O)CC(O)C5(C)C4CCC23C)C1 (stereo not given) | inactive | inactive |  | 
Cc1nc2ccc(Oc3ccc(F)cc3)cc2c(=O)n1C[C@H]1CCCN(C(C)C)C1 | inactive | inactive |  | 
CC12CCC3c4ccc(O)cc4CCC3C1CC(OC1OC(C(=O)O)C(O)C(O)C1O)C2O (stereo not given) | inactive | inactive |  | 
COC1CC(O[C@H]2CC[C@@]3(C)C(=CC[C@]4(O)C3[C@H](OC(C)=O)[C@@H](OC(=O)c3ccccc3)[C@]3(C)[C@@H](C(C)=O)CC[C@@]34O)C2)OC(C)C1OC1CC(OC)C(OC2CC(OC)C(OC3OC(C)C(OC4OC(CO)C(O)C(O)C4O)C(OC)C3O)C(C)O2)C(C)O1 (stereo not given in full) |  |  | 25.7% [at 19.1 µM] | -1.64% [at 10.7 µM]
CC1(C)CC[C@]2(CO[C@@H]3O[C@H](CO)[C@@H](O)[C@H](O)[C@H]3O)[C@@H](O)C[C@]3(C)C(=CCC4[C@@]5(C)CC[C@H](O[C@@H]6O[C@H](CO[C@@H]7O[C@H](CO[C@@H]8OC[C@@H](O)[C@H](O)[C@H]8O)[C@@H](O)[C@H](O)[C@H]7O)[C@@H](O)[C@H](O)[C@H]6O)C(C)(C)C5CC[C@]43C)[C@@H]2C1 (stereo not given in full) | inactive | inactive |  | 
C[C@H]1CC(=O)Nc2cccc(-c3cnn(C(C)(C)C)c3)c2N1 | inactive | inactive |  | 
CC(=O)O[C@@H]1[C@H](O)[C@@H](O[C@@H]2O[C@@H](C)[C@H](O[C@@H]3OC[C@@H](O)[C@H](O[C@@H]4OC[C@@H](O)[C@H](O)[C@H]4O)[C@H]3O)[C@@H](O[C@@H]3O[C@H](CO)[C@@H](O)[C@H](O)[C@H]3O)[C@H]2O)[C@H](OC(=O)[C@]23CCC(C)(C)C[C@H]2C2=CCC4[C@@]5(C)CC[C@H](O[C@@H]6O[C@H](C(=O)O)[C@@H](O)[C@H](O[C@@H]7OC[C@@H](O)[C@H](O)[C@H]7O)[C@H]6O[C@@H]6O[C@H](CO)[C@H](O)[C@H](O)[C@H]6O)[C@@](C)(C=O)C5CC[C@@]4(C)[C@]2(C)CC3)O[C@@H]1C (stereo not given in full) |  |  | -1.88% [at 19.1 µM] | 7.65% [at 10.7 µM]
COC(=O)C1=CO[C@@H](O[C@@H]2O[C@H](CO)[C@@H](O)[C@H](O)[C@H]2O)[C@@H]2C(COC(C)=O)=C[C@H](O)[C@H]12 | inactive | inactive |  | 
CC1(C)CC[C@]2(C(=O)OC3OC(CO)C(O)C(O)C3O)CC[C@]3(C)C(=CCC4[C@@]5(C)CC[C@H](OC6OC(C(=O)O)C(O)C(OC7OC(CO)C(O)C(O)C7O)C6O)C(C)(C)C5CC[C@]43C)C2C1 (stereo not given in full) | inactive | inactive |  | 
C[C@@H]1O[C@@H](O[C@H]2[C@H](O)[C@@H](O)[C@H](OC3CCC4(C)C5CCC(C)(C(CO)OC6OC(CO)C(O)C(O)C6O)CC5=CCC4C3(C)C)O[C@@H]2CO)[C@H](O)[C@H](O)[C@H]1O (stereo not given in full) | inactive | inactive |  | 
Cc1cc(C)c(Nc2ccnc(Nc3ccc(C#N)cc3)n2)c(C)c1 | inactive | inactive |  | 
CC1=CC(=O)C(=C(C)C)CC2C1CCC2(C)O (stereo not given) | inactive | inactive |  | 
OC[C@@]1(O)CO[C@@H](OC[C@H]2O[C@@H](Oc3c[nH]c4ccccc34)[C@H](O)[C@@H](O)[C@@H]2O)[C@@H]1O | inactive | inactive |  | 
Cc1[nH]c2ccccc2c1CCNC(=O)c1ccccc1F | inactive | inactive |  | 
COc1cc2c(cc1OC)[C@@H]1[C@H](O)[C@@H](OC)C=C3CCN(C2)[C@H]31 | inactive | inactive |  | 
NC1CCC(Nc2cc(-c3cccc(NCc4cccc(F)c4)n3)c(Cl)cn2)CC1 (stereo not given) | inactive | inactive |  | 
CC1=CC(=O)CC(C)(C)C1/C=C/C(C)O[C@@H]1O[C@H](CO)[C@@H](O)[C@H](O)[C@H]1O[C@@H]1OC[C@](O)(CO)[C@H]1O (stereo not given in full) | inactive | inactive |  | 
NC[C@@](O)(c1ccc(Cl)cc1)c1ccc(-c2cn[nH]c2)cc1 | inactive | inactive |  | 
